# Assay results taken from the supplement of paper PMC4466140.
# Legend:
# Experiment in all cases: SPOT peptide array binding signal intensity (averaged, normalized) (arbitrary units (background-subtracted, floor 0; scale differs between SH3 domains)); higher = stronger binding of the SH3 domain to the peptide
# AgAbp1 = target: AgAbp1
# Outline: (§1)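 SH3 domains from four yeast species were expressed as GST fusions in E. coli BL21(DE3) and purified on glutathione Sepharose. Each was incubated at 10 μg/ml overnight at 4°C in TBS-based blocking buffer on cellulose membranes bearing synthetic 15-mer peptides, in which serines replaced cysteines. Bound protein was detected with anti-GST antibody, an HRP anti-mouse secondary and luminol, then imaged and quantified with Genespotter. The binding signal is the normalized, background-subtracted spot intensity averaged over replicates, in arbitrary units that are not the same from one domain to another.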
# AgBbc1 = target: AgBbc1
# Outline: as §1
# AgBem1-D1 = target: AgBem1-D1
# Outline: as §1
# AgBzz1-D1 = target: AgBzz1-D1
# Outline: as §1
# AgBzz1-D2 = target: AgBzz1-D2
# Outline: as §1
# AgCyk3 = target: AgCyk3
# Outline: as §1
# AgFus1 = target: AgFus1
# Outline: as §1
# AgHof1 = target: AgHof1
# Outline: as §1
# AgHse1 = target: AgHse1
# Outline: as §1
# AgLsb1 = target: AgLsb1
# Outline: as §1
# AgLsb4 = target: AgLsb4
# Outline: as §1
# AgMyo5 = target: AgMyo5
# Outline: as §1
# AgNbp2 = target: AgNbp2
# Outline: as §1
# AgRvs167 = target: AgRvs167
# Outline: as §1
# AgSho1 = target: AgSho1
# Outline: as §1
# AgSla1-D1-D2 = target: AgSla1-D1-D2
# Outline: as §1
# AgSla1-D3 = target: AgSla1-D3
# Outline: as §1
# CaAbp1-D1 = target: CaAbp1-D1
# Outline: as §1
# CaAbp1-D2 = target: CaAbp1-D2
# Outline: as §1
# CaBbc1 = target: CaBbc1
# Outline: as §1
# CaBem1-D1 = target: CaBem1-D1
# Outline: as §1
# CaBzz1-D1 = target: CaBzz1-D1
# Outline: as §1
# CaBzz1-D2 = target: CaBzz1-D2
# Outline: as §1
# CaCyk3 = target: CaCyk3
# Outline: as §1
# CaFus1 = target: CaFus1
# Outline: as §1
# CaHof1 = target: CaHof1
# Outline: as §1
# CaHse1 = target: CaHse1
# Outline: as §1
# CaLsb1 = target: CaLsb1
# Outline: as §1
# CaLsb4 = target: CaLsb4
# Outline: as §1
# CaMyo5 = target: CaMyo5
# Outline: as §1
# CaNbp2 = target: CaNbp2
# Outline: as §1
# CaRvs167 = target: CaRvs167
# Outline: as §1
# CaRvs167-3 = target: CaRvs167-3
# Outline: as §1
# CaSho1 = target: CaSho1
# Outline: as §1
# CaSla1-D1-D2 = target: CaSla1-D1-D2
# Outline: as §1
# CaSla1-D3 = target: CaSla1-D3
# Outline: as §1
# ScAbp1 = target: ScAbp1
# Outline: as §1
# ScBbc1 = target: ScBbc1
# Outline: as §1
# ScBem1-D1 = target: ScBem1-D1
# Outline: as §1
# ScBzz1-D1 = target: ScBzz1-D1
# Outline: as §1
# ScBzz1-D2 = target: ScBzz1-D2
# Outline: as §1
# ScCyk3 = target: ScCyk3
# Outline: as §1
# ScFus1 = target: ScFus1
# Outline: as §1
# ScHof1 = target: ScHof1
# Outline: as §1
# ScHse1 = target: ScHse1
# Outline: as §1
# ScLsb1 = target: ScLsb1
# Outline: as §1
# ScLsb2 = target: ScLsb2
# Outline: as §1
# ScLsb3 = target: ScLsb3
# Outline: as §1
# ScLsb4 = target: ScLsb4
# Outline: as §1
# ScMyo3 = target: ScMyo3
# Outline: as §1
# ScMyo5 = target: ScMyo5
# Outline: as §1
# ScNbp2 = target: ScNbp2
# Outline: as §1
# ScPex13 = target: ScPex13
# Outline: as §1
# ScRvs167 = target: ScRvs167
# Outline: as §1
# ScSho1 = target: ScSho1
# Outline: as §1
# ScSla1-D1-D2 = target: ScSla1-D1-D2
# Outline: as §1
# ScSla1-D3 = target: ScSla1-D3
# Outline: as §1
# SpAbp1-D1 = target: SpAbp1-D1
# Outline: as §1
# SpBbc1 = target: SpBbc1
# Outline: as §1
# SpBzz1-D1 = target: SpBzz1-D1
# Outline: as §1
# SpBzz1-D2 = target: SpBzz1-D2
# Outline: as §1
# SpCyk3 = target: SpCyk3
# Outline: as §1
# SpHof1 = target: SpHof1
# Outline: as §1
# SpHof1-2 = target: SpHof1-2
# Outline: as §1
# SpHof1-3 = target: SpHof1-3
# Outline: as §1
# SpHse1 = target: SpHse1
# Outline: as §1
# SpLsb1 = target: SpLsb1
# Outline: as §1
# SpLsb4 = target: SpLsb4
# Outline: as §1
# SpMyo1 = target: SpMyo1
# Outline: as §1
# SpNbp2 = target: SpNbp2
# Outline: as §1
# SpPex13 = target: SpPex13
# Outline: as §1
# SpRvs167 = target: SpRvs167
# Outline: as §1
# SpSla1-D1-D2 = target: SpSla1-D1-D2
# Outline: as §1
# SpSla1-D3 = target: SpSla1-D3
# Outline: as §1
binder,measurement,setting,value
DTFLPPPPPPPSNFE,SPOT peptide array binding signal intensity,AgAbp1,2
same,SPOT peptide array binding signal intensity,AgBbc1,≤ 0
same,SPOT peptide array binding signal intensity,AgBem1-D1,≤ 0
same,SPOT peptide array binding signal intensity,AgBzz1-D1,≤ 0
same,SPOT peptide array binding signal intensity,AgBzz1-D2,≤ 0
same,SPOT peptide array binding signal intensity,AgCyk3,1
same,SPOT peptide array binding signal intensity,AgFus1,≤ 0
same,SPOT peptide array binding signal intensity,AgHof1,23.5
same,SPOT peptide array binding signal intensity,AgHse1,4.5
same,SPOT peptide array binding signal intensity,AgLsb1,≤ 0
same,SPOT peptide array binding signal intensity,AgLsb4,≤ 0
same,SPOT peptide array binding signal intensity,AgMyo5,1100
same,SPOT peptide array binding signal intensity,AgNbp2,≤ 0
same,SPOT peptide array binding signal intensity,AgRvs167,1.33
same,SPOT peptide array binding signal intensity,AgSho1,≤ 0
same,SPOT peptide array binding signal intensity,AgSla1-D1-D2,≤ 0
same,SPOT peptide array binding signal intensity,AgSla1-D3,0.5
same,SPOT peptide array binding signal intensity,CaAbp1-D1,≤ 0
same,SPOT peptide array binding signal intensity,CaAbp1-D2,≤ 0
same,SPOT peptide array binding signal intensity,CaBbc1,≤ 0
same,SPOT peptide array binding signal intensity,CaBem1-D1,≤ 0
same,SPOT peptide array binding signal intensity,CaBzz1-D1,108
same,SPOT peptide array binding signal intensity,CaBzz1-D2,11.8
same,SPOT peptide array binding signal intensity,CaCyk3,≤ 0
same,SPOT peptide array binding signal intensity,CaFus1,≤ 0
same,SPOT peptide array binding signal intensity,CaHof1,≤ 0
same,SPOT peptide array binding signal intensity,CaHse1,3.25
same,SPOT peptide array binding signal intensity,CaLsb1,≤ 0
same,SPOT peptide array binding signal intensity,CaLsb4,≤ 0
same,SPOT peptide array binding signal intensity,CaMyo5,11.5
same,SPOT peptide array binding signal intensity,CaNbp2,≤ 0
same,SPOT peptide array binding signal intensity,CaRvs167,0.5
same,SPOT peptide array binding signal intensity,CaRvs167-3,≤ 0
same,SPOT peptide array binding signal intensity,CaSho1,12
same,SPOT peptide array binding signal intensity,CaSla1-D1-D2,≤ 0
same,SPOT peptide array binding signal intensity,CaSla1-D3,≤ 0
same,SPOT peptide array binding signal intensity,ScAbp1,≤ 0
same,SPOT peptide array binding signal intensity,ScBbc1,≤ 0
same,SPOT peptide array binding signal intensity,ScBem1-D1,≤ 0
same,SPOT peptide array binding signal intensity,ScBzz1-D1,2.5
same,SPOT peptide array binding signal intensity,ScBzz1-D2,≤ 0
same,SPOT peptide array binding signal intensity,ScCyk3,≤ 0
same,SPOT peptide array binding signal intensity,ScFus1,≤ 0
same,SPOT peptide array binding signal intensity,ScHof1,25.5
same,SPOT peptide array binding signal intensity,ScHse1,≤ 0
same,SPOT peptide array binding signal intensity,ScLsb1,≤ 0
same,SPOT peptide array binding signal intensity,ScLsb2,≤ 0
same,SPOT peptide array binding signal intensity,ScLsb3,≤ 0
same,SPOT peptide array binding signal intensity,ScLsb4,≤ 0
same,SPOT peptide array binding signal intensity,ScMyo3,2140
same,SPOT peptide array binding signal intensity,ScMyo5,1690
same,SPOT peptide array binding signal intensity,ScNbp2,≤ 0
same,SPOT peptide array binding signal intensity,ScPex13,140
same,SPOT peptide array binding signal intensity,ScRvs167,1
same,SPOT peptide array binding signal intensity,ScSho1,≤ 0
same,SPOT peptide array binding signal intensity,ScSla1-D1-D2,≤ 0
same,SPOT peptide array binding signal intensity,ScSla1-D3,≤ 0
same,SPOT peptide array binding signal intensity,SpAbp1-D1,≤ 0
same,SPOT peptide array binding signal intensity,SpBbc1,≤ 0
same,SPOT peptide array binding signal intensity,SpBzz1-D1,1360
same,SPOT peptide array binding signal intensity,SpBzz1-D2,6.5
same,SPOT peptide array binding signal intensity,SpCyk3,≤ 0
same,SPOT peptide array binding signal intensity,SpHof1,≤ 0
same,SPOT peptide array binding signal intensity,SpHof1-2,6.75
same,SPOT peptide array binding signal intensity,SpHof1-3,≤ 0
same,SPOT peptide array binding signal intensity,SpHse1,12.5
same,SPOT peptide array binding signal intensity,SpLsb1,≤ 0
same,SPOT peptide array binding signal intensity,SpLsb4,≤ 0
same,SPOT peptide array binding signal intensity,SpMyo1,1100
same,SPOT peptide array binding signal intensity,SpNbp2,≤ 0
same,SPOT peptide array binding signal intensity,SpPex13,≤ 0
same,SPOT peptide array binding signal intensity,SpRvs167,2
same,SPOT peptide array binding signal intensity,SpSla1-D1-D2,≤ 0
same,SPOT peptide array binding signal intensity,SpSla1-D3,≤ 0
DAPASKPSVPPRNYF,SPOT peptide array binding signal intensity,SpBzz1-D2,0.5
same,SPOT peptide array binding signal intensity,SpCyk3,≤ 0
same,SPOT peptide array binding signal intensity,SpHof1,1
same,SPOT peptide array binding signal intensity,SpHof1-2,2
same,SPOT peptide array binding signal intensity,SpHof1-3,11
same,SPOT peptide array binding signal intensity,SpHse1,≤ 0
same,SPOT peptide array binding signal intensity,SpLsb1,756
same,SPOT peptide array binding signal intensity,SpLsb4,3340
same,SPOT peptide array binding signal intensity,SpMyo1,2
same,SPOT peptide array binding signal intensity,SpNbp2,3
same,SPOT peptide array binding signal intensity,SpPex13,≤ 0
same,SPOT peptide array binding signal intensity,SpRvs167,802
same,SPOT peptide array binding signal intensity,SpSla1-D1-D2,≤ 0
same,SPOT peptide array binding signal intensity,SpSla1-D3,≤ 0
